# Source: PubChem BioAssay
# Activity calls are given as the source filed them. Unless noted, the rule behind the calls is not given here.
# Legend:
# [1] = kinase inhibitors against Plasmodium liver-stage infection, cell-based, known kinase inhibitor set, luminescence, hepatoma host viability (AID 624392); details: Plasmodium liver stage in hepatoma cells, luciferase luminescence, concentration not given here; liver cell % of control: measured here: host liver cell viability; parasite % of control: stronger effect = lower value;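 note: infected cells incubated roughly two days before readout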
# [2] = modulators of glucocorticoid suppression of NF-kB, cell-based, luciferase, IL-1B stimulus, dexamethasone (AID 624486); details: NF-kB luciferase reporter, IL-1B + dexamethasone, luminescence; percent of negative control (+Dex): actives lie on both sides, concentration not given here; z-score: measured here: IL-1B alone, no Dex;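 for percent of negative control (+Dex): 100% = mean signal of vehicle control wells on the plate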
# [3] = target: Cellular tumor antigen p53 (Homo sapiens) (UniProt P04637); assay: kinase inhibitors altering GFP-p53 stability in HPV16-positive cells, imaging, known kinase inhibitor set, EGFP/DsRed ratio (AID 1053116); details: stronger effect = higher value; EGFP object count: measured here: GFP-p53 positive objects count;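 note: cells exposed to compounds for 24 h at 37 °C before reading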
# [4] = IRF3 reporter activation in THP-1 macrophages, cell-based, PMA-stimulated THP-1, luminescence (AID 1053176); details: PMA-differentiated THP-1, IRF3 reporter luminescence; stronger effect = higher value
# [5] = kinase inhibitors altering Pseudomonas killing of worms, whole organism (AID 651566);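 note: tested at 14 µM; sign flipped so higher z means a lower ratio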; details: C. elegans killed by P. aeruginosa, survival ratio
# [6] = activators of macrophage pro-inflammatory response, cell-based, murine, luminescence (AID 652131); details: murine macrophage pro-inflammatory reporter, stronger effect = higher value
# [7] = survival rescue of mitochondrial mutant cells in low glucose, primary screen, MELAS cybrids, Rieske KO mouse fibroblasts, CellTiter-Glo (AID 1508586;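 active = mean z-score across replicates of 1.96 or higher in either the MELAS or the Rieske mutant cell line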;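 note: z relative to plate mean and SD of compound and empty wells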)
# Chain of Cellular tumor antigen p53 (Homo sapiens) (P04637 whole entry, looked up): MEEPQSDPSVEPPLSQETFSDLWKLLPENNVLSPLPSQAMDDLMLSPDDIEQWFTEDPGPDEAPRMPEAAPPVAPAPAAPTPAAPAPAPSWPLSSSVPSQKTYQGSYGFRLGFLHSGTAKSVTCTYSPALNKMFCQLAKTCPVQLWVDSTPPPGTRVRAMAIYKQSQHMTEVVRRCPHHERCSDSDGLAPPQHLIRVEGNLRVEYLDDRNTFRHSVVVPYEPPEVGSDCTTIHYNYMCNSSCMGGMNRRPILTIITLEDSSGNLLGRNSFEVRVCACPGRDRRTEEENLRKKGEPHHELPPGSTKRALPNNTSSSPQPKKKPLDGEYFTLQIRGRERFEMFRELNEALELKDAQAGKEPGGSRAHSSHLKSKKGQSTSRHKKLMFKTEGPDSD
Structure (SMILES),liver cell % of control [1] [%],parasite % of control [1],percent of negative control (+Dex) [2],z-score [2],EGFP object count [3],EGFP/DsRed ratio [3],fraction signal [4],z-score [5],z-score [6],"z-score ([7]; MELAS cybrid survival, CellTiter-Glo 48 h, stronger effect = higher value)","z-score ([7]; Rieske KO mouse fibroblast survival, CellTiter-Glo 72 h)"
Cn1cc(C2=C(c3ccc4ccccc4c3)C(=O)NC2=O)c2ccccc21,105,53.6% (inactive),94% (inactive),-0.025,3,0.0576 (inactive),-0.001 (inactive),–,–,–,–
CN(C)CC#Cc1cccc(C(=O)c2cnn(-c3ccc(F)cc3)c2N)c1,101,74.8% (inactive),109% (inactive),1.23,3,0.0589 (inactive),-0.001 (inactive),–,–,–,–
Cn1c(=O)c(Cc2ccc(F)cc2F)cc2cnc(NC3CCOCC3)nc21,103,54.9% (inactive),98.5% (inactive),0.48,3,0.139 (inactive),-0.0055 (inactive),–,–,–,–
CC(=O)NC(Cc1ccc(OP(=O)(O)O)cc1)C(=O)NC1CCC(=O)N2CCCC(C(=O)NCc3cccc4ccccc34)N2C1=O (centres undefined),98.5,45.1% (inactive),100% (inactive),-0.165,8,0.214 (inactive),-0.0075 (inactive),–,–,–,–
Cn1cc(C2=C(c3c4n(c5ccccc35)CCC(CN)CC4)C(=O)NC2=O)c2ccccc21 (centres undefined),127,42.3% (inactive),94% (inactive),-0.165,30.5,0.0801 (inactive),-0.003 (inactive),–,–,–,–
CC(=O)N[C@H](Cc1ccc(OP(=O)(O)O)cc1)C(=O)N[C@@H]1CCC(=O)N2CCC[C@@H](C(=O)N[C@H]3CCc4ccccc43)N2C1=O,122,61.5% (inactive),95.5% (inactive),0.9,6,0.211 (inactive),-0.003 (inactive),–,–,–,–
CS(=O)(=O)CCc1cccc(C(=O)c2cnn(-c3ccc(F)cc3)c2N)c1,95.7,45.3% (inactive),102% (inactive),1.1,1.5,0.152 (inactive),-0.0075 (inactive),–,–,–,–
Nc1c(C(=O)c2cccc(CCCN3CCOCC3)c2)cnn1-c1ccc(F)cc1,97.8,48.1% (inactive),109% (inactive),1.09,6,0.339 (inactive),-0.005 (inactive),–,–,–,–
Nc1c(C(=O)c2cccc(-c3cccnc3)c2)cnn1-c1ccc(F)cc1,219,7.92% (inactive),111% (inactive),0.475,3,0.0451 (inactive),-0.005 (inactive),–,–,–,–
Cn1cc(C2=C(Sc3ccccc3)C(=O)NC2=O)c2ccccc21,92.3,50.7% (inactive),99.5% (inactive),0.02,2.5,0.0664 (inactive),0.008 (inactive),–,–,–,–
Cn1cc(C2=C(c3cn(CCCO)c4ccccc34)C(=O)NC2=O)c2ccccc21,101,33.3% (inactive),115% (inactive),-0.1,9.5,0.221 (inactive),0.0055 (inactive),–,–,–,–
Cn1cc(C2=C(c3cn(CCCCO)c4ccccc34)C(=O)NC2=O)c2ccccc21,84,14.3% (inactive),108% (inactive),-1.57,32.5,0.668 (inactive),-0.005 (inactive),–,–,–,–
Cn1cc(C2=C(c3ccc(N)cc3)C(=O)NC2=O)c2ccccc21,135,32.1% (inactive),100% (inactive),-0.99,28.5,0.493 (inactive),-0.005 (inactive),–,–,–,–
COc1cccc(C2=C(c3cn(C)c4cc(F)ccc34)C(=O)NC2=O)c1,128,31.5% (inactive),114% (inactive),0.535,7,0.327 (inactive),0.0095 (inactive),–,–,–,–
N#Cc1c(C(=O)c2ccccc2)cnn1-c1ccccc1,104,56.2% (inactive),106% (inactive),1.11,7,0.125 (inactive),-0.007 (inactive),–,–,–,–
CON=C1NC(=O)C(=Cc2ccc3ncccc3c2)S1,89.4,71.6% (inactive),113% (inactive),2.23,3.5,0.0939 (inactive),-0.005 (inactive),–,–,–,–
COc1ccc(F)cc1C(=O)c1cnc(NC2CCN(S(C)(=O)=O)CC2)nc1N,97.2,587% (inactive),96.5% (inactive),-0.18,4.5,0.0651 (inactive),-0.009 (inactive),–,–,–,–
Nc1c(C(=O)c2cccc(C#CCN3CCOCC3)c2)cnn1-c1ccc(F)cc1,159,75.7% (inactive),120% (inactive),1.29,2.5,0.12 (inactive),0.0055 (inactive),–,–,–,–
O=C1NC(=NCCc2ccc(Cl)cc2)SC1=Cc1ccc2ncccc2c1,108,53.8% (inactive),95% (inactive),0.425,6.5,0.259 (inactive),-0.0075 (inactive),–,–,–,–
Cn1cc(C2=C(c3cccc4ccccc34)C(=O)NC2=O)c2ccccc21,108,33.9% (inactive),95.5% (inactive),-1.1,14,0.386 (inactive),-0.007 (inactive),–,–,–,–
Nc1c(C(=O)c2cccc(OCCN3CCOCC3)c2)cnn1-c1ccc(F)cc1,121,47.9% (inactive),100% (inactive),0.485,4,0.127 (inactive),-0.009 (inactive),–,–,–,–

Structure (SMILES),liver cell % of control [1] [%],parasite % of control [1],percent of negative control (+Dex) [2],z-score [2],EGFP object count [3],EGFP/DsRed ratio [3],fraction signal [4],z-score [5],z-score [6],"z-score ([7]; MELAS cybrid survival, CellTiter-Glo 48 h, stronger effect = higher value)","z-score ([7]; Rieske KO mouse fibroblast survival, CellTiter-Glo 72 h)"
Cn1cc(C2=C(c3cn(CCN)c4ccccc34)C(=O)NC2=O)c2ccccc21,89.8,29.9% (inactive),99% (inactive),0.435,14.5,0.0574 (inactive),0.0015 (inactive),–,–,–,–
COc1cccc2c1c(C1=C(c3cn(C)c4ccccc34)C(=O)NC1=O)cn2C,85.8,34.6% (inactive),103% (inactive),0.84,12.5,0.282 (inactive),-0.0155 (inactive),–,–,–,–
Cn1cc(C2=C(Oc3ccccc3)C(=O)NC2=O)c2ccccc21,109,43% (inactive),102% (inactive),0.18,41,0.339 (inactive),-0.0005 (inactive),–,–,–,–
CSc1c(C2=C(c3cn(C)c4ccccc34)C(=O)NC2=O)c2ccccc2n1C,96.3,78.1% (inactive),110% (inactive),0.45,21,0.217 (inactive),0.0015 (inactive),–,–,–,–
O=C1C(c2c[nH]c3ccccc23)=C(c2c[nH]c3ccccc23)C(=O)N1O,107,29% (inactive),94% (inactive),-1.25,5.5,0.0849 (inactive),0.0015 (inactive),–,–,–,–
O=C1NC(=NCCc2ccc(F)cc2)SC1=Cc1ccc2ncccc2c1,127,57.5% (inactive),99.5% (inactive),0.5,1.5,0.0132 (inactive),0.0035 (inactive),–,–,–,–
Cn1cc(C2=C(c3cn(C)c4ccc(Cl)cc34)C(=O)NC2=O)c2ccccc21,77,33.5% (inactive),114% (inactive),-1.06,156,0.929 (active),-0.0075 (inactive),–,–,–,–
CN=C1NC(=O)C(=Cc2ccc3ncccc3c2)S1,82.2,65.3% (inactive),98.5% (inactive),-0.23,2,0.0435 (inactive),0.0015 (inactive),–,–,–,–
O=C1NC(O)C(c2c[nH]c3ccccc23)=C1c1c[nH]c2ccccc12 (centres undefined),141,47.1% (inactive),93% (inactive),0.455,4,0.15 (inactive),0.001 (inactive),–,–,–,–
CC(=O)NC(Cc1ccc(OP(=O)(O)O)cc1)C(=O)NC1CCC(=O)N2CCCC(C(=O)NCc3ccc(Cl)cc3)N2C1=O (centres undefined),96.1,45.1% (inactive),95.5% (inactive),0.05,3.5,0.276 (inactive),-0.003 (inactive),–,–,–,–
Nc1c(C(=O)c2cccc(C#CCN3CCCCC3)c2)cnn1-c1ccc(F)cc1,91.6,50.5% (inactive),101% (inactive),0.935,1.5,0.0667 (inactive),0.0075 (inactive),–,–,–,–
Nc1c(C(=O)c2cccc(-c3ccc[n+]([O-])c3)c2)cnn1-c1ccc(F)cc1F,105,45.9% (inactive),101% (inactive),0.065,3.5,0.063 (inactive),-0.0155 (inactive),–,–,–,–
NC1=NC(=O)C(=Cc2ccc3ncccc3c2)S1,101,50.6% (inactive),100% (inactive),0.495,4,0.204 (inactive),-0.007 (inactive),–,–,–,–
O=C1NC(=NCCc2ccccc2F)SC1=Cc1ccc2ncccc2c1,108,44.4% (inactive),99% (inactive),0.18,12.5,0.349 (inactive),-0.0025 (inactive),–,–,–,–
COc1cccc(C2=C(c3cn(C)c4cc(C)ccc34)C(=O)NC2=O)c1,112,29% (inactive),98.5% (inactive),-1.5,24,0.336 (inactive),-0.005 (inactive),–,–,–,–
O=C1NC(=NCCc2cccs2)SC1=Cc1ccc2ncccc2c1,118,40.6% (inactive),96% (inactive),-0.36,4.5,0.079 (inactive),-0.003 (inactive),–,–,–,–
Cn1c(=O)c(-c2ccccc2Cl)cc2cnc(NC3CCOCC3)nc21,100,252% (inactive),93% (inactive),-0.175,1,0.00654 (inactive),-0.0055 (inactive),–,–,–,–
COc1cccc(C2=C(c3cn(C)c4cccc(OC)c34)C(=O)NC2=O)c1,91.4,121% (inactive),99% (inactive),0.35,9,0.102 (inactive),0.0015 (inactive),–,–,–,–
N#Cc1c(NC(=O)c2ccc(F)c3ccccc23)sc2c1CCCC2,93.8,163% (inactive),118% (inactive),0.625,–,–,0.0065 (inactive),1.47 (inactive),-1.25 (inactive),-0.605 (inactive),0.108
O=C1NC(=O)C(=Cc2ccc3ncccc3c2)S1,98,60.7% (inactive),126% (active),3.21,5,0.206 (inactive),0.005 (inactive),–,–,–,–
